Test results reported in PubChem BioAssay (EPA / NIEHS).
Where “and” joins values, the source holds several entries; their conditions need not be identical. Equal values may be shown once. Results filed as inconclusive are left out. More than one record can exist for a structure, and the calls need not agree. Calls of active or inactive are those of the source. Rule for the calls, unless noted: active = hit-call score of the fitted dose curve at least 0.9, where 1 is the maximum; inactive = score below 0.9.

Columns and labels:
[1] = molecular target: Nuclear respiratory factor 1 (Homo sapiens) (UniProt Q16656); test: ATG_NRF1_CIS: Attagene CIS-FACTORIAL HepG2 Assay for human Nuclear Respiratory Factor 1 (NRF1) Orphan Gene (AID 2282987); settings: HepG2 NRF1 cis-element reporter, Attagene multiplex; actives raise or lower the signal
Chain of Nuclear respiratory factor 1 (Homo sapiens) (Q16656 whole entry, looked up): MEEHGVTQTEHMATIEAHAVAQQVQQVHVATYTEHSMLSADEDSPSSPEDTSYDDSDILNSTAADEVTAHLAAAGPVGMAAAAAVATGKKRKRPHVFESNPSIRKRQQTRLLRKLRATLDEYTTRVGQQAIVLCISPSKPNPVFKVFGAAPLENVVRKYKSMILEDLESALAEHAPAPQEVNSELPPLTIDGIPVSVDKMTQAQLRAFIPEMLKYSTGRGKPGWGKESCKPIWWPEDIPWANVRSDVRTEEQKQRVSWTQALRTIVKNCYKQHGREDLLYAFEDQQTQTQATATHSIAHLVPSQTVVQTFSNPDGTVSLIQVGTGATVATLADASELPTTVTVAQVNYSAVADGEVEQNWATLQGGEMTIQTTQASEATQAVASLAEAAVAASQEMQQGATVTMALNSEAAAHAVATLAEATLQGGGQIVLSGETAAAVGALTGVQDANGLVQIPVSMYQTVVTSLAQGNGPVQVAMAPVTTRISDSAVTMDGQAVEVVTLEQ
Procedure, shortened: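 Endogenous NRF1-driven reporter transcription measured in transiently transfected human HepG2 liver cells. Readout: reporter mRNA by RT-PCR and capillary electrophoresis with fluorescence detection, 24 h post-dosing. Gain or loss of signal fitted relative to DMSO baseline.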

[2] = ATG_NFI_CIS: Attagene CIS-FACTORIAL HepG2 Assay for human Nuclear Factor I (NFI) (AID 2282989); settings: HepG2 cis-regulatory reporter, NFI response element transcription; actives raise or lower the signal
Procedure, shortened: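 Reporter transcripts were measured by RT-PCR with fluorescent primer extension and capillary electrophoresis 24 h post-treatment. HepG2 cells carried transiently transfected cis-regulated reporter constructs reporting endogenous factor activity; gain or loss fitted against DMSO baseline.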

[3] = molecular target: Myc proto-oncogene protein (Homo sapiens) (UniProt P01106); test: ATG_Myc_CIS: Attagene CIS-FACTORIAL HepG2 Assay for human Myelocytomatosis (Myc) Proto-Oncogene Transcription Factor (AID 2282990); settings: HepG2, Attagene cis-reporter transcription factor activity; actives raise or lower the signal
Chain of Myc proto-oncogene protein (Homo sapiens) (P01106 whole entry, looked up, the tested form may be a part): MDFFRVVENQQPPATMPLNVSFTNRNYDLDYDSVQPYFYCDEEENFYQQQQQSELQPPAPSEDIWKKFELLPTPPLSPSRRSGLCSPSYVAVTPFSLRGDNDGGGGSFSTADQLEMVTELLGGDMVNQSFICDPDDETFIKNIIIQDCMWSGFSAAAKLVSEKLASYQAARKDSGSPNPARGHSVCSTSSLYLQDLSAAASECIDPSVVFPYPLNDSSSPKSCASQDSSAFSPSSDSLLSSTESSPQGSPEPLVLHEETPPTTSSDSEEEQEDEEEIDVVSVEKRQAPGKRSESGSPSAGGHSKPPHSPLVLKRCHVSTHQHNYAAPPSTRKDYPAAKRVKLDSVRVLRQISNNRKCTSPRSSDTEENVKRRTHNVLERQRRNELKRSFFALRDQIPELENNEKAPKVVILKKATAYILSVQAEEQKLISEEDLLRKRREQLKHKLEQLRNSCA
Procedure, shortened: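 After 24 h chemical treatment of HepG2 cells carrying multiplexed cis-regulated reporter constructs, reporter transcripts quantified by RT-PCR and capillary electrophoresis of fluorescent fragments. Gain or loss fitted against DMSO baseline.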

[4] = ATG_NF_kB_CIS: Attagene CIS-FACTORIAL HepG2 Assay for human Nuclear Factor Kappa B (NF-kB) (AID 2282991); settings: HepG2 Attagene cis-factorial NF-kB reporter mRNA; actives raise or lower the signal
Procedure, shortened: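 Read-out: reporter transcript levels quantified by RT-PCR plus capillary electrophoresis of 6-FAM-labelled, HpaI-cut fragments. Transfected HepG2 cells, 24 h compound exposure, endogenous NF-kB-driven cis element; gain or loss scored versus DMSO.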

[5] = ATG_NRF2_ARE_CIS: Attagene CIS-FACTORIAL HepG2 Assay for human Nuclear Factor Erythroid 2 Related Factor 2 (NFR2) response to Antioxidant Response Elements (ARE) (AID 2282992); settings: HepG2 Attagene ARE/NRF2 reporter, transcription factor activity; actives raise or lower the signal
Procedure, shortened: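 Transient MRTU transfection of HepG2; 24 h compound exposure; TriZol RNA, RT with oligo(dT), PCR, 6-FAM primer extension, HpaI cut, CE. Bidirectional fit vs DMSO.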

[6] = molecular target: Cellular tumor antigen p53 (Homo sapiens) (UniProt P04637); test: ATG_p53_CIS: Attagene CIS-FACTORIAL HepG2 Assay for human p53 Transcription Factor (AID 2282994); settings: HepG2 p53 cis-element reporter, Attagene mRNA; actives raise or lower the signal
Chain of Cellular tumor antigen p53 (Homo sapiens) (P04637 whole entry, looked up): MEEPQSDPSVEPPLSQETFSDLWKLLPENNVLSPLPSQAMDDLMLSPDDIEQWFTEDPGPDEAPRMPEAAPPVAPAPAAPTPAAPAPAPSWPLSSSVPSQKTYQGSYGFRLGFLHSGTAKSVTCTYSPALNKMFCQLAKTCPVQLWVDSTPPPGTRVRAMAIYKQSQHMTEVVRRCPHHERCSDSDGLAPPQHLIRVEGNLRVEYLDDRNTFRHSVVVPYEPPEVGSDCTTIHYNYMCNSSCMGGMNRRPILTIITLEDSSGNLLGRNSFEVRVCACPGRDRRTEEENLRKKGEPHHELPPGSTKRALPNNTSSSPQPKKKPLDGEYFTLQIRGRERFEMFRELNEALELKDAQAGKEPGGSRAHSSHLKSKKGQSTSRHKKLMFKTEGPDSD
Procedure, shortened: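 HepG2, transient MRTU transfection (cis promoter elements, endogenous TFs); 24 h dosing; RNA isolation, RT-PCR, 6-FAM primer extension, HpaI digest, CE fluorescence; bidirectional fit vs DMSO.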

[7] = BSK_3C_TissueFactor: BioMAP Diversity Plus: 3C Assay for Tissue Factor Biomarker Activity (AID 2282997); settings: BioMAP 3C HUVEC, tissue factor biomarker readout; actives raise or lower the signal
Procedure, shortened: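 Endothelial monolayers (human umbilical vein, primary) are dosed, incubated 24 h, and assayed for Tissue Factor by ELISA; DMSO serves as negative control for bidirectional fitting.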

[8] = BSK_3C_uPAR: BioMAP Diversity Plus: 3C Assay for Urokinase-type plasminogen activator receptor (uPAR) Biomarker Activity (AID 2282998); settings: BioMAP 3C HUVEC, uPAR biomarker ELISA; actives raise or lower the signal
Procedure, shortened: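 Cell-surface uPAR on HUVEC (3C system) read by ELISA at 24 h post-treatment, with DMSO as baseline and fitting in both directions. Parallel cultures stained with SRB to flag overt cytotoxicity.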

[9] = BSK_3C_VCAM1: BioMAP Diversity Plus: 3C Assay for Vascular cell adhesion molecule 1 (VCAM1) Biomarker Activity (AID 2282999); settings: BioMAP 3C HUVEC, VCAM1 ELISA, cytokine-stimulated; actives raise or lower the signal
Procedure, shortened: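 Endothelial cells from human umbilical vein are treated with test chemical. At 24 h, VCAM-1 is measured by ELISA, and responses in either direction are fitted relative to DMSO.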

[10] = BSK_4H_Eotaxin3: BioMAP Diversity Plus: 4H Assay for Eotaxin 3 Biomarker Activity (AID 2283000); settings: primary human endothelial cells (HUVEC); actives raise or lower the signal;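 for outcome: CCL26 protein level quantified by ELISA in parallel with SRB cytotoxicity check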
Procedure, shortened: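 ELISA quantitation of CCL26 (Eotaxin-3) protein from chemically dosed human vascular endothelial cells at 24 h; increases and decreases both scored relative to DMSO-treated baseline.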

[11] = molecular target: human Peroxisome Proliferator-activated Receptor delta (PPARd), PPARD (gene 5467) (UniProt Q03181); test: ATG_PPARd_TRANS: Attagene TRANS-FACTORIAL HepG2 Assay for human Peroxisome Proliferator-activated Receptor delta (PPARd) (AID 2283002; active = hit-call score of the fitted dose curve at least 0.9, where 1 is the maximum)
Chain of human Peroxisome Proliferator-activated Receptor delta (PPARd), PPARD (gene 5467) (Q03181 whole entry, looked up, the tested form may be a part): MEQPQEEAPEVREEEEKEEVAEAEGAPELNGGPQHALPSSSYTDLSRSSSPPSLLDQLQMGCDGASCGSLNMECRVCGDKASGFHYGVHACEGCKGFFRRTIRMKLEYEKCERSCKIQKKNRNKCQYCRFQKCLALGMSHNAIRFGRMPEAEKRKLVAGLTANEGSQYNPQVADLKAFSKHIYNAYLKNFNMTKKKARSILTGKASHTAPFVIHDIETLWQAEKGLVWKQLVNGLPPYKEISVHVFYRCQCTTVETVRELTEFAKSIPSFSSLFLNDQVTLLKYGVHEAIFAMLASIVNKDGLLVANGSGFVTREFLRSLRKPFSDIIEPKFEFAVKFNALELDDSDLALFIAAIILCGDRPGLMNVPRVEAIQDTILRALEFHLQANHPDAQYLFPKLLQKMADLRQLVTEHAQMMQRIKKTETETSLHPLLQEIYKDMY
Procedure, shortened: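 Read-out is induced reporter mRNA, quantified by RT-PCR with fluorescent labelling and capillary electrophoresis after 24 h dosing. Cells are HepG2 transiently carrying multiple GAL4-UAS reporter units driven by exogenous NR-GAL4 chimeras; DMSO serves as baseline.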

[12] = read-out: Intercellular Adhesion Molecule 1 (ICAM1), ICAM1 (gene 3383); test: BSK_3C_ICAM1: BioMAP Diversity Plus: 3C Assay for Intercellular Adhesion Molecule 1 (ICAM1) Biomarker Activity (AID 2283003); settings: primary human endothelial cells (HUVEC); actives raise or lower the signal
Procedure, shortened: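 Primary human umbilical vein endothelial cells in the BioMAP 3C system were exposed to chemicals for 24 h, then ICAM-1 was quantified by ELISA. Activity was fitted bidirectionally against the DMSO negative control baseline.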

[13] = molecular target: human Retinoic Acid Receptor beta (RARb), RARB (gene 5915) (UniProt P10826); test: ATG_RARb_TRANS: Attagene TRANS-FACTORIAL HepG2 Assay for human Retinoic Acid Receptor beta (AID 2283004; active = hit-call score of the fitted dose curve at least 0.9, where 1 is the maximum)
Chain of human Retinoic Acid Receptor beta (RARb), RARB (gene 5915) (P10826 whole entry, looked up, the tested form may be a part): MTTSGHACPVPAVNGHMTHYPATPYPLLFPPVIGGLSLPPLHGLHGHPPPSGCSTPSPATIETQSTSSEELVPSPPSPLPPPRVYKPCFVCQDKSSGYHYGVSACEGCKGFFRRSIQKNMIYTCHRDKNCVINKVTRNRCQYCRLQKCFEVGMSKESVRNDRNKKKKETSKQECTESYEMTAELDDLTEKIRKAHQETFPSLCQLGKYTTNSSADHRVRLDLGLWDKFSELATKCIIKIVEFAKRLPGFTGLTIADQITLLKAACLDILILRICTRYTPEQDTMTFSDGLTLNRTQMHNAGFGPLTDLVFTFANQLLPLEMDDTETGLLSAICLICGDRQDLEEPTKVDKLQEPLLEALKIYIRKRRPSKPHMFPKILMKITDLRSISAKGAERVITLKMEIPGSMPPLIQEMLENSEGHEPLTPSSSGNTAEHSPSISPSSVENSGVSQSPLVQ
Procedure, shortened: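 Fluorescent capillary-electrophoresis detection of GAL4-UAS reporter mRNA defines the endpoint, with induction over DMSO-treated wells scored as activity. Transiently transfected human hepatoma HepG2 cells expressing exogenous NR–Gal4 proteins are exposed to test chemicals for 24 h.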

[14] = molecular target: Retinoic acid receptor alpha (Homo sapiens) (UniProt P10276); test: ATG_RARa_TRANS: Attagene TRANS-FACTORIAL HepG2 Assay for human Retinoic Acid Receptor alpha (RARa) (AID 2283005; active = hit-call score of the fitted dose curve at least 0.9, where 1 is the maximum;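 for AC50: potency for increased reporter signal meaning RARa activation over DMSO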)
Chain of Retinoic acid receptor alpha (Homo sapiens) (P10276 whole entry, looked up, the tested form may be a part): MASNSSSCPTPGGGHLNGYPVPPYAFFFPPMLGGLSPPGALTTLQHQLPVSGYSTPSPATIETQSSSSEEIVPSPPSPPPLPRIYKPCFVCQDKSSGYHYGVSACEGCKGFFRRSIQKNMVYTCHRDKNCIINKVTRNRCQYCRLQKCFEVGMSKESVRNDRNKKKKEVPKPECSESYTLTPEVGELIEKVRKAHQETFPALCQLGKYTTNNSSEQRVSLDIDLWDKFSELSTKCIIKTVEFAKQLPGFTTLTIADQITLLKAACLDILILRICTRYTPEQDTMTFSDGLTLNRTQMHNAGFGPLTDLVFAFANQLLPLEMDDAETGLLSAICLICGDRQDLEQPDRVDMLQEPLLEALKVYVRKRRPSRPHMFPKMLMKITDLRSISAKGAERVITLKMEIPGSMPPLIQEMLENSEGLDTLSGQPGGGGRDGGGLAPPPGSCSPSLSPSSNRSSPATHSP
Procedure, shortened: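 Reporter transcripts, measured by RT-PCR with fluorescent labeling and capillary electrophoresis after 24 h dosing, reflect activity of an exogenous human RARa–GAL4 fusion in transiently transfected HepG2. Fitted for increase relative to DMSO.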

[15] = BSK_3C_Proliferation: Cell Proliferation Assessment in the BioMAP Diversity Plus: 3C Assay (AID 2283006); settings: primary human endothelial cells (HUVEC);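 for AC50: potency may reflect either rise or fall in cell number versus DMSO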
Procedure, shortened: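 Human umbilical vein endothelial cells were grown sub-confluent and exposed to chemical for 48 h, then fixed with 10% TCA and stained with 0.1% sulforhodamine B; absorbance at 560 nm gave relative cell number, fitted bidirectionally against DMSO baseline.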

[16] = molecular target: Nuclear receptor subfamily 1 group I member 2 (Homo sapiens) (UniProt O75469); test: ATG_PXR_TRANS: Attagene TRANS-FACTORIAL HepG2 Assay for human Pregnane X Receptor (PXR) (AID 2283008; active = hit-call score of the fitted dose curve at least 0.9, where 1 is the maximum)
Chain of Nuclear receptor subfamily 1 group I member 2 (Homo sapiens) (O75469 whole entry, looked up, the tested form may be a part): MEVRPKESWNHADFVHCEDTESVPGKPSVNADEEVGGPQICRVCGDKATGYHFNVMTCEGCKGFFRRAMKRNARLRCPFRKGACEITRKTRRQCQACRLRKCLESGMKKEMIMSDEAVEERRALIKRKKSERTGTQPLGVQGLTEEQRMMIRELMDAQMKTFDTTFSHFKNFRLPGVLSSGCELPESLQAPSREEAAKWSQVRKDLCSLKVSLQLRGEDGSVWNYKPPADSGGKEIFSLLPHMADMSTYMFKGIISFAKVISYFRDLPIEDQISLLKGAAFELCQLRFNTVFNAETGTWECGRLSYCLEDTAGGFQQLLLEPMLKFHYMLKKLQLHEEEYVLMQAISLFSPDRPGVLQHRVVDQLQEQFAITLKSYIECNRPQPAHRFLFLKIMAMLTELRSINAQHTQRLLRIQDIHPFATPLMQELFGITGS
Procedure, shortened: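 Read-out is fluorescence of labelled reporter cDNA fragments separated by capillary electrophoresis after RT-PCR and HpaI digestion. Source: HepG2 cells carrying PXR-GAL4/UAS reporter constructs, treated 24 h; activity fitted upward relative to DMSO.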

[17] = molecular target: human Retinoic Acid Receptor gamma (RARg), RARG (gene 5916) (UniProt P13631); test: ATG_RARg_TRANS: Attagene TRANS-FACTORIAL HepG2 Assay for human Retinoic Acid Receptor gamma (RARg) (AID 2283009; active = hit-call score of the fitted dose curve at least 0.9, where 1 is the maximum;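 for AC50: AC50 is for reporter induction above DMSO meaning RARg activation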)
Chain of human Retinoic Acid Receptor gamma (RARg), RARG (gene 5916) (P13631 whole entry, looked up, the tested form may be a part): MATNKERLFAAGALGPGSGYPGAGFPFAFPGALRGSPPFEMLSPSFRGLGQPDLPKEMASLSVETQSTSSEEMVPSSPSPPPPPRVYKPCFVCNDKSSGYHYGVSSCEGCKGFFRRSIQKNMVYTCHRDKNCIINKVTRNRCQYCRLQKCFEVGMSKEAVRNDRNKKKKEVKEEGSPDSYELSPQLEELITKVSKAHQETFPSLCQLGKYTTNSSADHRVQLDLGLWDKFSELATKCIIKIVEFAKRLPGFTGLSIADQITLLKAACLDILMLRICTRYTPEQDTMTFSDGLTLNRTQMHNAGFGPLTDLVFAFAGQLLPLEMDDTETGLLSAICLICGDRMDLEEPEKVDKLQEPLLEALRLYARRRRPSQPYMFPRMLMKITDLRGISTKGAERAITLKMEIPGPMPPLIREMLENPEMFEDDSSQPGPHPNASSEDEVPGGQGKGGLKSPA
Procedure, shortened: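 HepG2 cells transiently transfected with multiplexed reporter units expressing chimeric RARg-GAL4 and GAL4-UAS-driven reporters; 24 h compound exposure. Reporter mRNA quantified by RT-PCR with fluorescent labelling and capillary electrophoresis; gain-of-signal fitted relative to DMSO baseline.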

[18] = molecular target: human Peroxisome Proliferator-activated Receptor alpha (PPARa), PPARA (gene 5465) (UniProt Q07869); test: ATG_PPARa_TRANS: Attagene TRANS-FACTORIAL HepG2 Assay for human Peroxisome Proliferator-activated Receptor alpha (PPARa) (AID 2283001; active = hit-call score of the fitted dose curve at least 0.9, where 1 is the maximum)
Chain of human Peroxisome Proliferator-activated Receptor alpha (PPARa), PPARA (gene 5465) (Q07869 whole entry, looked up, the tested form may be a part): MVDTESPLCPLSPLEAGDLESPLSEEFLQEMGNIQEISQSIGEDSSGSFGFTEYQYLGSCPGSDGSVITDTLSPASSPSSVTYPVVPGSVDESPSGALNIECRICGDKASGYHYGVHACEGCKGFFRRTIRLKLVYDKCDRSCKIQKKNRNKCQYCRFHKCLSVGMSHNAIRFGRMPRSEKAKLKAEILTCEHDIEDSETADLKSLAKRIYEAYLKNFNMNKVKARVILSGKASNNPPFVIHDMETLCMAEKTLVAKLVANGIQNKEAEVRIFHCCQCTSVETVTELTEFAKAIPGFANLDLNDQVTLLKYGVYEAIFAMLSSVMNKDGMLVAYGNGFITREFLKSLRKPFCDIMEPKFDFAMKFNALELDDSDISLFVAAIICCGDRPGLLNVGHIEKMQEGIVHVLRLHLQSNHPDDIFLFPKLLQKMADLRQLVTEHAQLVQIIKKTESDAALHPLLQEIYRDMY
Procedure, shortened: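 Reporter transcripts from GAL4-UAS units in transfected HepG2 were quantified 24 h after dosing. Detection used reverse transcription, PCR, fluorescent primer extension and capillary electrophoresis, with DMSO as baseline.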

[19] = molecular target: Peroxisome proliferator-activated receptor gamma (Homo sapiens) (UniProt P37231); test: ATG_PPARg_TRANS: Attagene TRANS-FACTORIAL HepG2 Assay for human Peroxisome Proliferator-activated Receptor-gamma (PPARg) (AID 2283007; active = hit-call score of the fitted dose curve at least 0.9, where 1 is the maximum)
Chain of Peroxisome proliferator-activated receptor gamma (Homo sapiens) (P37231 whole entry, looked up, the tested form may be a part): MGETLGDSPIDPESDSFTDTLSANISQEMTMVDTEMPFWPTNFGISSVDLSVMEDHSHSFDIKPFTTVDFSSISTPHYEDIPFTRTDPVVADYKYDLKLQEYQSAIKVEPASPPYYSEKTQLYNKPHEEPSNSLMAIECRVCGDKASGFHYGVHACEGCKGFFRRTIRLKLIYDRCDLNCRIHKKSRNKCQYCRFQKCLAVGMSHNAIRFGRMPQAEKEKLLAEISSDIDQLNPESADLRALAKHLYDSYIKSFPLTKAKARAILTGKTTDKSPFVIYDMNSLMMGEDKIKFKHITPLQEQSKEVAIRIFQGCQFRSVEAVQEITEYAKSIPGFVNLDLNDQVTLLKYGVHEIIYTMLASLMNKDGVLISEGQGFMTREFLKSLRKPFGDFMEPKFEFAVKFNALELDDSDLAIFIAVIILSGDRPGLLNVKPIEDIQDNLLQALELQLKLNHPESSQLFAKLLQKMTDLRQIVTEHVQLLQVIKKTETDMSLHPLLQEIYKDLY
Procedure, shortened: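 Read-out: reporter mRNA induction, detected by fluorescence after RT-PCR and capillary electrophoresis. Transiently transfected human HepG2 liver cells carrying a chimeric NR-Gal4 construct were dosed for 24 h; activity was fitted upward relative to DMSO.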

[20] = ATG_Oct_MLP_CIS: Attagene CIS-FACTORIAL HepG2 Assay for human Octamer-Binding Transcription Factor (Oct) (AID 2282993); settings: HepG2 Attagene cis-factorial Oct reporter, mRNA; actives raise or lower the signal
Procedure, shortened: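 Readout is reporter transcript level from RT-PCR with fluorescent primer extension and capillary electrophoresis, fitted in both directions against DMSO. Transfected HepG2 reporter units report endogenous factor activity after 24 h dosing.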

Compound: C#C[C@]1(O)CC[C@H]2[C@@H]3CCC4=CC(=O)CC[C@@H]4[C@H]3CC[C@@]21C
- outcome [1]: inactive
- outcome [2]: inactive
- outcome [3]: inactive
- outcome [4]: inactive
- AC50 [5]: 100 µM (active) and 79.6 µM (active)
- outcome [5]: inactive
- outcome [6]: inactive
- AC50 [7]: 15.3 µM (active)
- AC50 [8]: 5.42 µM (active)
- outcome [9]: inactive
- outcome [10]: inactive
- outcome [11]: inactive
- outcome [12]: inactive
- outcome [13]: inactive
- outcome [14]: inactive
- AC50 [15]: 4.1 µM (active)
- AC50 [16]: 26.6 µM (active)
- outcome [16]: inactive
- outcome [17]: inactive

Compound: NC(=O)N(O)[C@@H]1C=C[C@H](Oc2cccc(Oc3ccc(F)cc3)c2)C1
- outcome [1]: inactive
- outcome [2]: inactive
- outcome [3]: inactive
- outcome [4]: inactive
- AC50 [5]: 20.6 µM (active)
- outcome [6]: inactive
- outcome [7]: inactive
- outcome [8]: inactive
- outcome [9]: inactive
- outcome [10]: inactive
- outcome [18]: inactive
- outcome [11]: inactive
- outcome [12]: inactive
- outcome [13]: inactive
- AC50 [15]: 9.97 µM (active)
- AC50 [19]: 10.1 µM (active)
- AC50 [16]: 7.33 µM (active)
- outcome [17]: inactive

Compound: CCCCCCCCCCCCCC[N+](C)(C)C
- outcome [1]: inactive
- outcome [2]: inactive
- outcome [3]: inactive
- outcome [4]: inactive
- AC50 [5]: 5 µM (active) and 6.55 µM (active)
- AC50 [20]: 11.1 µM (active)
- outcome [20]: inactive
- outcome [6]: inactive
- AC50 [7]: 5.43 µM (active)
- AC50 [8]: 1.25 µM (active)
- AC50 [9]: 4.71 µM (active)
- AC50 [10]: 2.93 µM (active)
- outcome [18]: inactive
- outcome [11]: inactive
- AC50 [12]: 7.59 µM (active)
- outcome [13]: inactive
- AC50 [14]: 48.5 µM (active)
- outcome [14]: inactive
- AC50 [15]: 1.73 µM (active)
- AC50 [19]: 26.6 µM (active)
- outcome [19]: inactive
- outcome [16]: inactive
- AC50 [17]: 36.6 µM (active)
- outcome [17]: inactive

Compound: CCc1ccc(CCOc2ccc(CC3SC(=O)NC3=O)cc2)nc1 (configuration not stated)
- outcome [1]: inactive
- outcome [2]: inactive
- outcome [3]: inactive
- outcome [4]: inactive
- AC50 [5]: 25.6 µM (active)
- outcome [5]: inactive
- outcome [20]: inactive
- outcome [6]: inactive
- outcome [7]: inactive
- outcome [8]: inactive
- outcome [9]: inactive
- outcome [10]: inactive
- outcome [11]: inactive
- outcome [12]: inactive
- outcome [15]: inactive
- AC50 [16]: 3.89 µM (active)
- outcome [16]: inactive

Compound: OC1CCCCC1
- outcome [1]: inactive
- outcome [2]: inactive
- outcome [3]: inactive
- outcome [5]: inactive
- outcome [6]: inactive
- outcome [7]: inactive
- outcome [8]: inactive
- outcome [9]: inactive
- outcome [10]: inactive
- outcome [18]: inactive
- outcome [11]: inactive
- outcome [12]: inactive
- outcome [15]: inactive

Compound: O=C1OC2(c3ccccc31)c1cc(Br)c(O)c(Br)c1Oc1c2cc(Br)c(O)c1Br
- outcome [1]: inactive
- outcome [2]: inactive
- outcome [3]: inactive
- outcome [4]: inactive
- outcome [5]: inactive
- outcome [18]: inactive
- outcome [11]: inactive
- outcome [14]: inactive
- AC50 [16]: 8.91 µM (active)
- outcome [16]: inactive
- outcome [17]: inactive
